Screening results (PubChem)
This is a sample that favours compounds with a hit; in the whole collection about 8.3% have one here.
HCMV inh: blocks human cytomegalovirus replication | HFF cells, HCMV-luciferase reporter, 72 h; hits give low values | activity change, negative = inhibition, % at 57.5 µM | 4.5% of 410,000 active; in the data active = activity change below about -60%; inconclusive = no clear call, values can overlap the other calls; inactive = above about -39%
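HFF cells seeded 16 h at 37C, treated with compounds, infected with luciferase-reporter HCMV at MOI 1 PFU/cell; luciferase read at 72 h post infection, normalized to buffer-only and Salinomycin controls.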
FMDV antiviral: foot and mouth disease virus antiviral activity; FMDV antiviral cell-based qHTS; Potency, µM (highest dose often 57.9 µM), without a hit: at the top dose activity change, negative = inhibition, usual class: inhibitors; 1.2% of 410,000 active; AID 1159524; calls by dose curve; tested in HEK293T cells; note: read-out not given here; potency is the fitted concentration of half-maximal effect; nearly all actives have a fitted effect of over 45% in size
HCV inhibitor: HCV inhibition | AID 651820 | Potency, µM (series often up to 41.8 µM), inactives show at the top dose activity change, negative = inhibition, hits mostly inhibitors | 3.4% of 340,000 active | Huh7.5.1 HCVcc-Cre infection, luciferase reporter, 44 h; note: potency is the fitted concentration of half-maximal effect
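Compounds are dispensed onto cells plated 4 h earlier at 1,000 per well, with HCVcc-Cre virus (about 0.5 moi) added next. Following 44 h of culture, luminescent signal is measured for 15 sec after 15 min with substrate at room temperature.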
Lassa entry inh: inhibitors of Lassa virus binding or cell entry | Lassa virus pseudotype entry inhibition, cell reporter | Potency, µM (titrated, usually from 37.9 µM), for the others: top-dose activity change, negative = inhibition, most hits filed as inhibitors | 1.2% of 300,000 active | AID 540256; calls by dose curve; tested in HEK293 cells; note: potency is the fitted concentration of half-maximal effect; nearly all actives have a fitted effect of over 50% in size
FBPA Giardia inh: blocks Giardia fructose-bisphosphate aldolase activity; 0.71% of 290,000 active; Potency, µM (titrated, usually from 59.6 µM), for inactives: at the highest dose activity, negative = inhibition, usual class: inhibitors; A8B2U2; purified Giardia FBPA; note: potency is the fitted concentration of half-maximal effect; nearly all actives have a fitted effect of over 55% in size
Target sequence (A8B2U2 whole entry, looked up): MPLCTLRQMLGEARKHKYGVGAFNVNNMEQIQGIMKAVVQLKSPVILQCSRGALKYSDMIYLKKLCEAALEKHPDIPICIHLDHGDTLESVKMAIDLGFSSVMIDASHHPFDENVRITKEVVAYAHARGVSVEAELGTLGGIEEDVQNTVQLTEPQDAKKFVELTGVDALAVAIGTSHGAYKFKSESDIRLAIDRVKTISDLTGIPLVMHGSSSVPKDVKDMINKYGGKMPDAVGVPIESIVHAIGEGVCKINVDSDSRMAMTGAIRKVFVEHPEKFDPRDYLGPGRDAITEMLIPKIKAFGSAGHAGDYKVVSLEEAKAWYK
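Giardia FBPA (40 nM reagent) was preincubated 10 min at RT with compound (up to 57.5 uM final), then substrate plus GAPDH/TPI/NAD/arsenate coupling system with diaphorase/resazurin was added; resorufin fluorescence (525/598 nm) was read after 20 min.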
MARV entry inh: blocks Marburg virus binding to or entry into cells; Marburg virus pseudotyped entry inhibition, cell reporter; Potency, µM (series often up to 37.8 µM), inactives show at the top dose activity change, negative = inhibition, hits mostly inhibitors; 1.8% of 300,000 active; AID 540276; calls by dose curve; tested in HEK293 cells; note: potency is the fitted concentration of half-maximal effect
Numbers without * were called inactive; u = inconclusive; x = no result given; [ ] = dose if it differs, or a comment. Unless noted, calls come from the whole dose curve; as a rule, active = well fitted curve in the direction sought with a large enough effect; inconclusive = small, poorly fitted or top-dose-only effect, or another doubt; inactive = no such curve, though single readings can be large; an effect the other way counts as inactive or inconclusive. % is set by controls: 0 for no effect and ±100 for the full control effect.

SMILES	HCMV inh	FMDV antiviral	HCV inhibitor	Lassa entry inh	FBPA Giardia inh	MARV entry inh
CCN(CC)C(=O)c1cccc(NC(=O)c2ccc3c(=O)n4c(nc3c2)CCC4)c1	-21	-11%	-20%	32%	x	12%
COc1ccc(/C(N)=N/OC(=O)c2ccco2)cc1	79	-45%	16%	7.1µM*	0%	u
O=C(CSc1nc2nn(-c3ccccc3)c(=O)c-2c2n1CCCCC2)c1ccc(OC(F)F)cc1	0	-16%	7.9µM*	x	x	x
COC(=O)c1cscc1S(=O)(=O)Cc1ccccc1	1	1%	23%	x	-12%	x
COc1ccc(-c2cnnc(N/N=C/c3ccc(O)cc3)n2)cc1	-71*	0%	-12%	2µM*	4%	u
Cc1ccc(Oc2ccccc2NC(=O)CSCC(=O)Nc2cc(C)on2)cc1	-75*	u	u	u	x	13µM*
Cc1ccc(-c2nnc(-c3ccccc3)c(N3CCOCC3)n2)cc1	-3	u	11µM*	-22%	1%	u
CN(C)/N=C/c1c(O)ccc2ccccc12	-11	4%	10µM*	5%	-6%	15%
CCC(=O)N1[C@H](CO)[C@@H]2c3ccccc3N(C(=O)Nc3ccc(Cl)cc3)C[C@@H]21	21	x	x	x	x	x
Nn1c(Cc2cccc3ccccc23)nnc1SCc1c(F)cccc1Cl	u	-8%	4%	-7%	-3%	-6%
COC(=O)c1cc(S(=O)(=O)NCC2CCN(Cc3ccc(F)cc3)CC2)c[nH]1	0	2%	-6%	8%[46.1 µM]	8%	0%[46.1 µM]
CC(C)C(c1nnnn1Cc1ccco1)N1CCN(c2nc3ccccc3s2)CC1 (stereo not drawn)	u	22µM*	u	u	-1%	-9%[46.1 µM]
Clc1ccccc1Nc1nc(-c2ccncc2)nc2ccccc12	2	u	7.1µM*	x	-8%	x
CCC(CO)[n+]1c(C)cc(/C=C2\Sc3ccccc3N2Cc2ccccc2)cc1C (stereo not drawn)	-100*	10µM*	u	u	-20%	u
COCCNC(=O)C(C)(C)n1cc(-c2ccc(OC)c(OC)c2)cn1	5	x	x	x	x	x
COc1ccccc1N1CCN(C2CCN(S(=O)(=O)c3ccc4ccccc4c3)CC2)CC1	u	u	14µM*	u	0%	u
C[C@@]12CCC(=O)C=C1CC[C@@H]1[C@@H]2[C@H](O)C[C@]2(C)[C@@H]1CC[C@]2(O)C(=O)CO	x	x	x	x	3%[21.7 µM]	x
CN(Cc1ccc(F)cc1)C(=O)c1cccc(S(=O)(=O)N2CCN(c3ccccc3)CC2)c1	-27	u	13µM*	u	x	u
Cc1c(Cc2ccc3c(c2)OCO3)sc(NC(=O)C(C)(C)C)c1C#N	-33	0%	11µM*	x	-2%	x
NC(=S)N/N=C\c1c2ccccc2cc2ccccc12	-24	0%	13µM*	13%	-21%	u
O=C(NC1CCc2ccccc21)C1=CN2CCN(Cc3ccccc3)C(=O)N=C2O1 (stereo not drawn)	-13	x	x	x	x	x
COC(=O)c1cc(CNC(=O)c2cccc(F)c2)cc(NC(=O)c2ccccc2OC)c1	x	-10%	x	x	x	x
CCOC(=O)C1(CCOc2ccccc2)CCN(Cc2ccc(OCC)c(CO)c2)CC1	-20	u	14µM*	x	x	x
CCc1cccc(NC(=O)Cn2c(=O)n(-c3ccccc3C)c(=O)c3c2c2cc(C)ccc2n3C)c1	-11	-17%	x	23%[46.1 µM]	x	x
Cc1ccc(-n2cc(CNCCCn3ccnc3C)c(-c3ccc(F)cc3)n2)cc1	-82*	-25%	u	u	0%	u
SMILES	HCMV inh	FMDV antiviral	HCV inhibitor	Lassa entry inh	FBPA Giardia inh	MARV entry inh
CC(=O)Nc1ccc(S(=O)(=O)N2c3ccccc3C(C)=CC2(C)C)cc1	-80*	1%	8%	u	-8%	u
CC1=C(C)C(=O)N(c2ccccn2)C1=O	8	-13%	13%	-22%	-9%	0%
CS(=O)(=O)c1ccc(C(=O)OCc2nnc(-c3ccccc3)o2)cc1[N+](=O)[O-]	8	0%	u	u	-1%	3.2µM*
COc1cccc(NC(=O)CSc2nc(-c3ccccc3Cl)nc3c2Cc2c(CO)cnc(C)c2O3)c1	14	-17%	x	-9%[46.1 µM]	x	x
COc1cc(CN(C)CC2CCCN(CCc3ccc(F)cc3)C2)c(Cl)cc1O (stereo not drawn)	17	-3%	u	x	-3%	x
Cc1cc(Nc2ccccc2C)nc(-n2nc(C)cc2C)n1	-69*	-17%	x	u	x	x
COC(=O)C1=C(C(=O)OC)C2CCCC1C1N=NN(c3ccccc3)C21 (stereo not drawn)	18	x	x	x	x	x
O=C(Nc1ccc(Cl)c(S(=O)(=O)N2CCCCC2)c1)c1ccncc1	-77*	-34%	8.9µM*	-27%	x	u
COc1ccc(/C=N/Nc2nc(N3CCCC3)nc(N3CCCC3)n2)cc1	-16	-15%	u	3%	2%	5%
Cn1cc(Br)cc1-c1ncc(Cc2c[nH]c(N)[n+]2C)o1	-20	x	x	x	x	x
Cc1ccc(C(=O)c2ccccc2C(=O)OCC(=O)Nc2cccc([N+](=O)[O-])c2)cc1	-35	-5%	-9%	-25%	-17%	u
Cc1ccc(Nc2nc(N3CCOCC3)c3ccccc3n2)cc1	-32	u	u	u	-9%	u
Cc1ccc2c(c1)c(=O)c1ccccc1n2CCCC(=O)Nc1ccc(C)c(F)c1	-74*	0%	x	u	x	x
COc1ccc(CCNC(c2ccc(F)cc2)c2nnc(-c3ccccc3Cl)o2)cc1OC (stereo not drawn)	-9	u	x	-28%[46.1 µM]	x	13µM*
CCn1c(SCC(=O)NCc2ccco2)nc2ccccc2c1=O	-11	-7%	-7%	x	1%	x
